Consider eight molecules from ChEMBL document CHEMBL3988442, “University of Dundee, Small-Polar-MMV Screening Library” (2021).

Common to all, as to parameters: scale not given: direction of the effect not stated beside the values
For assay [1], the target named is Protein translocase subunit SecA (Escherichia coli (strain K12)) (UniProt P10408). Nature of the assay: Assay to Identify E. coli SecA ATPase Inhibitors. To be noted: 30 µM. The format is functional.
Assay [2] concerns the target T1, Ubiquitin-activating enzyme e1, putative (Leishmania donovani (strain BPK282A1)) (UniProt E9BSI1).
T1 sequence (whole entry): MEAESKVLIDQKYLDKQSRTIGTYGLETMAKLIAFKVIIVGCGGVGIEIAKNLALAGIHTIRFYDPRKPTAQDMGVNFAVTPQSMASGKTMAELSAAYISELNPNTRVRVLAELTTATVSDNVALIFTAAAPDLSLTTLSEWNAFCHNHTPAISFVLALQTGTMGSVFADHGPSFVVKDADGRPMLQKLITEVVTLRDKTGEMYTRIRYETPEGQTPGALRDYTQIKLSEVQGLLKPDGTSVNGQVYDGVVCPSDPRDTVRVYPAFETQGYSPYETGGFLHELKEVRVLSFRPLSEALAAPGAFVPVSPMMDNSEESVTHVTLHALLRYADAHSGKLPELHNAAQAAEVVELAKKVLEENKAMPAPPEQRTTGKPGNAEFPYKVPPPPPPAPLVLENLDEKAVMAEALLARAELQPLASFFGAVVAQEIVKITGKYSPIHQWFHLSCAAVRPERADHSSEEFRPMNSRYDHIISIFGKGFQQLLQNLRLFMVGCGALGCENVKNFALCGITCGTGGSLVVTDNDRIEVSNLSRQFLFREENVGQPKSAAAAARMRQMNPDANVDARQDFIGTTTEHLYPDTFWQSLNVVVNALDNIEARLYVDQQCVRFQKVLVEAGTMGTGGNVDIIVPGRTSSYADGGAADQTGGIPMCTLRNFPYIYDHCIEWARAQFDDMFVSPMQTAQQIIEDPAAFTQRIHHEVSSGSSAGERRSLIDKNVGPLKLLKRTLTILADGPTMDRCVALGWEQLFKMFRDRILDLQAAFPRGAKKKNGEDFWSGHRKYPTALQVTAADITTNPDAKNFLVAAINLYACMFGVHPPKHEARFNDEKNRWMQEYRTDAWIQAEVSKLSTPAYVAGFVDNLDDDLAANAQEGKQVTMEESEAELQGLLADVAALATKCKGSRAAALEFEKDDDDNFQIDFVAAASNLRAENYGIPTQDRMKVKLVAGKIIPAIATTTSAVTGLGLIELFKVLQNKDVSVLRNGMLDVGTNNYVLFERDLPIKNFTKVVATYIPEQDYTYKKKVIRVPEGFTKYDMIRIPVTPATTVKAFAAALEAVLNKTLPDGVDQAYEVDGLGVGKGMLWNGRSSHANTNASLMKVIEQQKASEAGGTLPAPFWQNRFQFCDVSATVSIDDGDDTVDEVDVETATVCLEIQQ
Nature of the assay: Leishmania donovani Ubiquitin Activating Enzyme (LdE1). The format is functional. To be noted: 30 µM.

For assay [3], the target named is AMP-activated protein kinase, AMPK (Homo sapiens) (UniProt P54646+O43741+P54619+Q9UGJ0+Q9Y478+Q13131+Q9UGI9). Nature of the assay: AMP-dependent Kinase enzyme assay. An in vitro enzyme assay that detects ADP turnover that is directly proportional to AMPK activity. This uses naive AMPK that is activated during the assay with MK-8722. The format is functional. To be noted: 30 µM.

In assay [4] the target is Sialic acid-binding Ig-like lectin 9 (Homo sapiens) (UniProt Q9Y336). As to the kind of experiment: Hs-Siglec9 ALPHAscreen SOP 20170721. Conditions: 10 µM. (Alpha assays give light when donor and acceptor beads are brought close together.)
Assay [5] has as its system Trypanosoma cruzi. As to the kind of experiment: Trypanosoma cruzi phosphomannomutase and mannose-1-phosphate guanylyltransferase assay. It counts as functional. Conditions: 10 µM.
The target of assay [6] is T2, Arginase-2, mitochondrial (Homo sapiens) (UniProt P78540).
T2 sequence (whole entry): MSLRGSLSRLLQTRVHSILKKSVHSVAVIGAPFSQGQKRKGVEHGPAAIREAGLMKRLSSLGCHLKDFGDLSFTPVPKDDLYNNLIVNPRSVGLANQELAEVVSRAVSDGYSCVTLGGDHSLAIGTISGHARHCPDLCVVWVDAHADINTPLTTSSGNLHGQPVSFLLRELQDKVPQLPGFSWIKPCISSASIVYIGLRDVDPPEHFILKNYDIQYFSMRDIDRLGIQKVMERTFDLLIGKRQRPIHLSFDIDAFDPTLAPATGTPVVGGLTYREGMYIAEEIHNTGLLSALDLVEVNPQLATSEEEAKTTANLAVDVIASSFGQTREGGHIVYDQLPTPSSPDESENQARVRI
Nature of the assay: in vitro enzyme assay to detect the production of urea directly proportional to the activity of Arginase II. Further: in the data most compounds retested in dose-response had high values. It counts as functional. To be noted: 33.3 µM.

Assay [7] addresses T3, Proteasome subunit beta (Trypanosoma cruzi) (UniProt O96673).
T3 sequence (whole entry): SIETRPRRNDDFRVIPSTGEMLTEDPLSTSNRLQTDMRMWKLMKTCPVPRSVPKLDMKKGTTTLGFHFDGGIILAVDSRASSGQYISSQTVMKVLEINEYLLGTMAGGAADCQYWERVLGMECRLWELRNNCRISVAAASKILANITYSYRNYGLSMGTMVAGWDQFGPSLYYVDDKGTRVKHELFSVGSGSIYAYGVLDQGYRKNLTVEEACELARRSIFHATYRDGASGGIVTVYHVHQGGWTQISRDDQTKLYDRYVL
Nature of the assay: Trypanosoma cruzi proteasome chymotrypsin-like activity (TcProtChymo) assay. Further: in the data most compounds retested in dose-response had high values. To be noted: 9.37 µM. The format is functional.

The species named for assay [8] is Homo sapiens. Nature of the assay: To identify inhibition of the IFN signalling (Jak-Stat) pathway via expression of an eGFP reporter gene under the control of an IFN-stimulated response element (ISRE) containing MxA promoter. To be noted: 30 µM. The format is functional.
The target of assay [9] is T4, Tyrosyl-tRNA synthetase, putative (Trypanosoma cruzi (strain CL Brener)) (UniProt Q4DSP6).
T4 sequence (whole entry): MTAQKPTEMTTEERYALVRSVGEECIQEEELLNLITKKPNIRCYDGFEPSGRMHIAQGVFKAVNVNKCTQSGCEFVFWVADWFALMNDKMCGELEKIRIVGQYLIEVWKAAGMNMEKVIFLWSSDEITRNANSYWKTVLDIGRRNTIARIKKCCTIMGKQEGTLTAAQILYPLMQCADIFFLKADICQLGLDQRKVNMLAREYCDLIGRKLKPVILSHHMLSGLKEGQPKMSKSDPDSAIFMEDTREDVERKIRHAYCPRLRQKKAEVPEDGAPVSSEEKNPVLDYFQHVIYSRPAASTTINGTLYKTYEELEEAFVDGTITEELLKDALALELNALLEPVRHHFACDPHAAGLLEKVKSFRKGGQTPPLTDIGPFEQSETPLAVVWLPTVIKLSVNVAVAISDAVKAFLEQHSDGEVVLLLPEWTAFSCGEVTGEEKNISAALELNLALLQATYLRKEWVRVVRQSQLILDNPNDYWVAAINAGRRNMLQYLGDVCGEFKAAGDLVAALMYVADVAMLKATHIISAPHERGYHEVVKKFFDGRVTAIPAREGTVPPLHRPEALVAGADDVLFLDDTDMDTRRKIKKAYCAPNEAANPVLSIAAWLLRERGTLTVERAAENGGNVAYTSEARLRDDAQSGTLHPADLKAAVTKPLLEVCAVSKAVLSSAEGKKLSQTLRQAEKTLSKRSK
As to the kind of experiment: Trypanosoma cruzi tyrosyl tRNA synthetase (TcYRS) _High Tyrosine SOP. Further: in the data most compounds retested in dose-response had high values. Conditions: 30 µM. The format is functional.

The target in assay [10] is T4, Tyrosyl-tRNA synthetase, putative (Trypanosoma cruzi (strain CL Brener)). As to the kind of experiment: Trypanosoma cruzi tyrosyl tRNA synthetase (TcYRS) SOP. To be noted: 30 µM. The format is functional.
In assay [11] the target is Chromo domain-containing protein 1 (Saccharomyces cerevisiae (strain ATCC 204508 / S288c) (Baker's yeast)) (UniProt P32657). As to the kind of experiment: ScCHD-1 Enzyme Inhibition Assay. Further: in the data most compounds retested in dose-response had high values. It counts as functional. To be noted: 30 µM.

For some of these results: Results with a measured potency or affinity are listed apart.

Chain of Protein translocase subunit SecA (Escherichia coli (strain K12)) (P10408 whole entry): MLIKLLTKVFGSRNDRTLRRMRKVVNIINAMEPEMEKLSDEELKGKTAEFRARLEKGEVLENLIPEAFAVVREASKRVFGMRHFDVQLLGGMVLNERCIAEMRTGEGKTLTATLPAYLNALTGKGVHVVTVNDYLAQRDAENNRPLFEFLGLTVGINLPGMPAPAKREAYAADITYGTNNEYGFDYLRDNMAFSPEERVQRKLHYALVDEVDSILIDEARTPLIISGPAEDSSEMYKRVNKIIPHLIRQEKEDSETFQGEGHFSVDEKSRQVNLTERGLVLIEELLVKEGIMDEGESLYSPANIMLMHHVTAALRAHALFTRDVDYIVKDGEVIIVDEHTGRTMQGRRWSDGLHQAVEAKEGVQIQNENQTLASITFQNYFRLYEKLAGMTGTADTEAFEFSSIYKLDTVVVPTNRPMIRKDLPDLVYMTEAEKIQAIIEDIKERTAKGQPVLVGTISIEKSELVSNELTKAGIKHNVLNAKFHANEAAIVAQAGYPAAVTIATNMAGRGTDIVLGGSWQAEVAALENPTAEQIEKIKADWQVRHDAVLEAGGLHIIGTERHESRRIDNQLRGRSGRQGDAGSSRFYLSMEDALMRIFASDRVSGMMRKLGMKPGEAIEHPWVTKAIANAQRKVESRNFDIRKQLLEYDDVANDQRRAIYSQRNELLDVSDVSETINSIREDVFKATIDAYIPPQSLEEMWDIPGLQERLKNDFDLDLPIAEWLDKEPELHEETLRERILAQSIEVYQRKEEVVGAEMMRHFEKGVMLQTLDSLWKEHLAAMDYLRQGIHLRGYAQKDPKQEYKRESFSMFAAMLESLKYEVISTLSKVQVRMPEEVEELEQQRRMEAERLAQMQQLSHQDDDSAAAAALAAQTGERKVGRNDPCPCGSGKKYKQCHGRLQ
Chain of Sialic acid-binding Ig-like lectin 9 (Homo sapiens) (Q9Y336 whole entry): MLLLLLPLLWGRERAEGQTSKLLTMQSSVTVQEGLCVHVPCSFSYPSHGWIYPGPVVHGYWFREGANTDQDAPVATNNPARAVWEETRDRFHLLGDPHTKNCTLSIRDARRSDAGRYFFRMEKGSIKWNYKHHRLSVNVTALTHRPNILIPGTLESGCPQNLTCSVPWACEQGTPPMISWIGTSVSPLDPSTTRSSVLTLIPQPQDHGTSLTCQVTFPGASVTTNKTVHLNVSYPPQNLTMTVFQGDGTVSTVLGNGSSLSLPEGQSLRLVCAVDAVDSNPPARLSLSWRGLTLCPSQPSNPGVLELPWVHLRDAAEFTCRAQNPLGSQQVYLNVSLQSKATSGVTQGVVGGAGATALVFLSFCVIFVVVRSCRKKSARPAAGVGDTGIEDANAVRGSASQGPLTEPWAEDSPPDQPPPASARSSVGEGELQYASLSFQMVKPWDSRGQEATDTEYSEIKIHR
Chain of Chromo domain-containing protein 1 (Saccharomyces cerevisiae (strain ATCC 204508 / S288c) (Baker's yeast)) (P32657 whole entry, the tested form may be a part): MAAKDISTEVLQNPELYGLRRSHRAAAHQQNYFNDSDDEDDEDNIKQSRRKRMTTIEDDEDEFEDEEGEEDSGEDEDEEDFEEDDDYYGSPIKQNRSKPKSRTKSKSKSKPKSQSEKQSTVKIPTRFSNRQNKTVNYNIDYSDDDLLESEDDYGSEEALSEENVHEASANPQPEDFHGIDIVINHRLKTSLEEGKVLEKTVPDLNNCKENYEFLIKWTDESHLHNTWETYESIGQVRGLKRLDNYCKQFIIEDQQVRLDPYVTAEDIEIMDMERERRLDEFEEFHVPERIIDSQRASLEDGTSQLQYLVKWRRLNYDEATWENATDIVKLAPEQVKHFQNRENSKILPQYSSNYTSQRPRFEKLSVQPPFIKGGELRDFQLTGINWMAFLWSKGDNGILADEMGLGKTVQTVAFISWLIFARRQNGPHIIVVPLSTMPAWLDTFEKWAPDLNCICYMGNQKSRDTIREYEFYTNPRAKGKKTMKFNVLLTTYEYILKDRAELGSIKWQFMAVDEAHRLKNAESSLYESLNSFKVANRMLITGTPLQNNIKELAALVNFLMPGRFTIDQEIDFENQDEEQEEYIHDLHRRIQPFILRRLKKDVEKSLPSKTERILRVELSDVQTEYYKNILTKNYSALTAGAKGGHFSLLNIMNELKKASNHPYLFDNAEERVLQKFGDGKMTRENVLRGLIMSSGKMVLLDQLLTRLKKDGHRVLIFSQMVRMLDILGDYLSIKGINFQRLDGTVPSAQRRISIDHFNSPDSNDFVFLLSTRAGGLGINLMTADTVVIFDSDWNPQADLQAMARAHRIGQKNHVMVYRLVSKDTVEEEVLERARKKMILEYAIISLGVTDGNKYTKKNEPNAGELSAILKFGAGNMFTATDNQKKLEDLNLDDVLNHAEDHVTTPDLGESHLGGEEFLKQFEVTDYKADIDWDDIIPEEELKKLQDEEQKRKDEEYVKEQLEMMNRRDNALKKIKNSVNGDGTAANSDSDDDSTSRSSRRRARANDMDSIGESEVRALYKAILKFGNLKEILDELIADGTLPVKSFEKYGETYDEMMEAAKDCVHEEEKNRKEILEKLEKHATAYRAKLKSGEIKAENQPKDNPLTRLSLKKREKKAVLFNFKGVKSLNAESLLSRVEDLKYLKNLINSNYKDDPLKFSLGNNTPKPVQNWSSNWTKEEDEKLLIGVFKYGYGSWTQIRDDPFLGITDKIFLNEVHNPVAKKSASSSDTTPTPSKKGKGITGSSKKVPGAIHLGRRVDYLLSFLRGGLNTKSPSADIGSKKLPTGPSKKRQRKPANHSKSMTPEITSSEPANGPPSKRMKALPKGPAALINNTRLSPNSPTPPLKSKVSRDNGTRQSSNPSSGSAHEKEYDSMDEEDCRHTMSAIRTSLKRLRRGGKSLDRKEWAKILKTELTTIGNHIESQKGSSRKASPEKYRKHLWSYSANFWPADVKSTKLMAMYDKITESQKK

As to `O=C(Nc1ccc(N2CCCC2)nc1)N1CCc2sccc2C1`, the Percent Effect in [1] is -5.59%; in assay [2], 2.7%; in assay [3] it was 0.616%; in assay [4], 0.939%; in [5] it was -8.59%; in [6] it was -0.833%. Also, the Percent Effect in [7] worked out at 22.1%; in assay [8], 7.44%; in assay [9] it was 13.9%; in [10], 13.4%; in assay [11], 1.64%.
Regarding `Cc1nc(C)n(CC2CN(Cc3cccc(C#N)c3)CCO2)n1` (stereo not drawn), the Percent Effect in [1] was -0.461%; in [2], 13.5%; in assay [3], -1.52%; in assay [4], 2.34%; in [5], 2.74%; in assay [6], 0.802%. In addition, the Percent Effect in [7] is 14.6%; in [8] it was 0.861%; in assay [9], -10.3%; in [10], 18.5%; in [11] it was -3.18%.
With `CS(=O)(=O)N1CCc2nc(NC(=O)Nc3c(F)cccc3F)sc2C1`, the Percent Effect in [1] is -4.94%; in [2], -11%; in assay [3] it was -0.62%; in assay [4] it was -0.122%; in assay [5], -5.49%; in [6], 0%. The Percent Effect in assay [7] stood at 4.97%; in assay [8] it was 1.79%; in assay [9] it was 4.3%; in assay [10] it was 12.5%; in [11] it was 1.62%.
Take `CC(C)C(C)NC(=O)Nc1ccc(CS(C)(=O)=O)cc1` (stereo not drawn): the Percent Effect in assay [1] is -5.9%; in [2] it was 5.26%; in [3] it was 7.91%; in [4] it was 3.79%; in assay [5] it was 4.77%; in [6], -14.2%. The Percent Effect in assay [7] is 15.6%; in assay [8] it was 12.9%; in assay [9] it was -5.32%; in [10], 10.4%; in [11], -1.16%.
Regarding `CN(Cc1ccco1)Cc1cncc2c1CCN(c1ncccn1)C2`, the Percent Effect in assay [1] is -0.988%; in [2], 8%; in [3], -6.54%; in [4], -2.14%; in [5] it was 3.86%; in [6], -48.6%. The Percent Effect in assay [7] was 14.9%; in assay [8] it was -4.67%; in [9], -1.04%; in assay [10], 2.5%; in assay [11] it was -2.02%.
With `Cc1ncc(CNC(=O)Cc2ccc(Cl)cc2)c(C2CCCN2C)n1` (stereo not drawn), the Percent Effect is -5.53% in assay [1]; -1.35% in assay [2]; 18.1% in [3]; 5% in [4]; -2.96% in assay [5]; -2.55% in assay [6]. Also, the Percent Effect is 8.74% in assay [7]; 1.58% in assay [8]; -1.07% in assay [9]; -1.3% in assay [10]; 0.76% in [11].
For `Cc1ncc2c(n1)CN(CC(=O)Nc1ccncc1)CC2`, the Percent Effect in [1] is -2.13%; in assay [2], 15.8%; in assay [3] it was -33.9%; in assay [4], 3.22%; in assay [5], 4.01%; in [6], -1.44%. Besides, the Percent Effect is 6.85% in assay [7]; 17.2% in assay [8]; 15.3% in assay [9]; 23.5% in assay [10]; -7.12% in [11].
For `Cc1nc(-c2ccsc2)ccc1C(=O)O`, the Percent Effect in assay [1] is -3.65%; in assay [2] it was 4.17%; in assay [3] it was 0.691%; in [4] it was -1%; in assay [5], 0.68%; in assay [6], 2.65%. Besides, the Percent Effect in assay [7] was 21.9%; in [8], -3.42%; in assay [9], 5.26%; in assay [10], 10.3%; in [11] it was -3.62%.
